FBPA coupling cs – coupling enzyme interference in Giardia aldolase counter-screen; AID 2472; coupling enzyme system counterscreen, AmpLite Red fluorescence; 0.67% of 290,000 active; activity change, negative = inhibition, % at 58.2 µM, hits read low; in the data active = activity change below about -30%; note: % is set by controls: 0 for no effect and ±100 for the full control effect
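Final compound at 57.5 uM, incubated 10 min at RT with coupling enzyme reagent (glyceraldehyde-3-phosphate), then 20 min with substrate and AmpLite Red detection. Fluorescence read at 525/598 nm; tests interference with the coupling assay, not aldolase inhibition.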
TRb-SRC2 inh – TRbeta-SRC2 interaction inhibition. P10828. TRbeta-SRC2 peptide binding, fluorescence polarization; receptor liganded with 1 µM T3. Potency, µM (top dose mostly 106 µM), for inactives: top-dose activity change, negative = inhibition, actives largely listed as inhibitors. 0.065% of 280,000 active. AID 1469;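 note: potency is the fitted concentration of half-maximal effect; plate controls were bound peptide for no effect and peptide without receptor for full effect; nearly all actives have a fitted effect of over 50% in size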
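Each compound concentration gave % activity, normalized to unbound and bound Texas Red SRC2 controls, from polarization read after 5 hr ambient incubation with T3-loaded human TRb LBD.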
HTT cytoprotect – protects HTT-Q103 PC12 cells, measured by ATP | Potency, µM (titrated, usually from 56.4 µM), for inactives: cytoprotection (ATP increase), hits mostly activators | 0.14% of 230,000 active | PC12 HTT-Q103 induced, cytoprotection, ATP luminescence, 40 h; note: potency is the fitted concentration of half-maximal effect; % of control where 0% means no effect; nearly all actives have a fitted effect of over 45% in size
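Huntington model: PC12 line, ecdysone-inducible HTTQ103 exon1–GFP, tebufenozide 100 nM. Test articles in a dose series. Endpoint luminescence from cellular ATP.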
JMJD2E inh – inhibitors of human JMJD2E histone demethylase | B2RXH2 | JMJD2E catalytic domain, FDH-coupled NADH fluorescence (FDH is formaldehyde dehydrogenase) | Potency, µM (titrated, usually from 57.1 µM), for the others: at the highest dose activity change, negative = inhibition, actives largely listed as inhibitors | 1.6% of 230,000 active; active = well fitted inhibition curve with a large enough effect, not every such curve was filed as active; inconclusive = small, poorly fitted or top-dose-only effect, or another doubt; inactive = no such curve, though single readings can be large or run the other way;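 note: potency is the fitted concentration of half-maximal effect; 0% = wells with enzyme and -100% = buffer wells without enzyme; nearly all actives have a fitted effect of over 50% in size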
Target sequence (B2RXH2 1-337 limits assumed): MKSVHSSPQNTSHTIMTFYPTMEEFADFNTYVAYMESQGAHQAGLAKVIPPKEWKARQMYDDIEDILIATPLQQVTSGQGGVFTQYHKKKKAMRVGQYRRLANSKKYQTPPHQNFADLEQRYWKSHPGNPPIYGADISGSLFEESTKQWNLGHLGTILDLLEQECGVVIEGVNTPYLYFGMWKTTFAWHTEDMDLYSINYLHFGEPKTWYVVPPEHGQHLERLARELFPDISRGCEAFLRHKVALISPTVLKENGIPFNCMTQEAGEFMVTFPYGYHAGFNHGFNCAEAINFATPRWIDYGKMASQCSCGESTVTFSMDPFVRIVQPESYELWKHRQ
TexasRed fluor – counter-screen for TRb-SRC2 inhibitors: fluorescence interference; Potency, µM (top dose mostly 106 µM), for inactives: at the highest dose fluorescence change, negative = quenching; TRb/SRC2 Texas Red total fluorescence interference; 0.29% of 280,000 active; active = well fitted curve in either direction with a large enough effect; inconclusive = small, poorly fitted or top-dose-only effect; note: potency is the fitted concentration of half-maximal effect; % is set by controls: 0 for no effect and ±100 for the full control effect
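Human TRb ligand-binding domain at 0.6 uM with 20 nM Texas Red SRC2 peptide in Tris buffer containing 1 uM T3 and 5% DMSO, incubated with compound 5 h at ambient temperature. Total fluorescence (555/632 nm) calculated as parallel + 2 × perpendicular.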
HttQ103 aggreg – mutant huntingtin aggregation inhibition; 1.1% of 220,000 active; PC12 HttQ103-GFP aggregates, Acumen cytometry, 40 h; Potency, µM (doses to about 46.1 µM), for inactives: at the top dose activity change, negative = inhibition, most hits filed as inhibitors; AID 1688; note: potency is the fitted concentration of half-maximal effect; % is set by controls: 0 for no effect and ±100 for the full control effect; nearly all actives have a fitted effect of over 60% in size
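Read-out: GFP aggregate count by laser scanning cytometer (488 nm excitation, 500-530 nm emission, 1–25 µm objects >6 SD above background). Cells: PC12, inducible HTTex1-Q103-GFP, 100 nM tebufenozide; compounds titrated.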
Starred values were filed as active, the others as inactive; u = inconclusive; x = not tested or not shown; [ ] = remark or other dose. A selection: hits, their analogues and other compounds. The true share with any hit is near 2%. Unless noted, calls come from the whole dose curve; as a rule, active = well fitted curve in the direction sought with a large enough effect; inconclusive = small, poorly fitted or top-dose-only effect, or another doubt; inactive = no such curve, though single readings can be large; an effect the other way counts as inactive or inconclusive.

SMILES	FBPA coupling cs	TRb-SRC2 inh	HTT cytoprotect	JMJD2E inh	TexasRed fluor	HttQ103 aggreg
Cc1cc2cc(CNS(=O)(=O)c3ccc4ccccc4c3)ccc2n1C	-6	45µM*	9%[10 µM]	-28%	45µM*[fluorescent]	-2%
O=C1C=C(Nc2ccccc2)C(=O)c2ccccc21	-19	10%	-134%	2%	0%	11µM*
COc1ccc(Cl)cc1NC(=O)CSc1ccc(-c2sc(C)nc2C)nn1	x	-2%	x	x	-3%	x
Cc1cc(C)n(-c2ccc([N+](=O)[O-])cc2-c2nn[nH]n2)n1	1	-1%	12%	-10%	-1%	5%
O=C(/C=C\c1ccc2c(c1)OCO2)NC1CC(=O)N(c2cccc(F)c2)C1 (centres undefined)	x	2%	x	x	1%	x
Cc1ccc(/C([O-])=C(/C(=S)Nc2ccc(SC(F)F)cc2)[n+]2ccccc2)cc1[N+](=O)[O-]	-31*	-2%	-5%[10 µM]	0%	-1%	-25%
FC(F)(F)c1cnc(/C=C/Nc2ccccc2Cl)c(Cl)c1	-1	0%	-13%	2%	-4%	-10%
N=c1ccn(Cc2ccc(Cl)cc2)cc1	-1	-20%	-83%[0.074 µM]	-3%	2%	6.3µM*
Cc1ccccc1NC(=O)c1cc(C(=O)c2cc(Cl)ccc2O)cn(-c2ccccc2C)c1=O	0	-5%[53 µM]	34%[10 µM]	-10%	-1%[53 µM]	16µM*
CN(C)CC1CCn2c(c(C3=C(c4cn(C)c5ccccc45)C(=O)NC3=O)c3ccccc32)C1 (centres undefined)	1	7%	x	x	-4%	x
CCCCc1nc2c(c3c1C[C@H](C)OC3)CN(C(=O)NCCc1c[nH]c3ccccc13)CC2	4	2%[11.2 µM]	25%[10 µM]	2%[11.4 µM]	-3%[11.2 µM]	x
O=C(NN=c1c(=O)c2ccccc2c1=O)c1ccccc1	-43*	u	8%	-6%	-2%	6%
COc1ccc(Cl)cc1NC(=O)CSc1nc(=O)n(Cc2ccco2)c2c1CCC2	x	-10%	x	x	1%	x
O=C(Cc1ccccc1)N/N=C/c1cc(Br)cc(Cl)c1O	-2	-1%	x	6.3µM*	-3%	u
Cc1cccc(Nc2ncnc3nc[nH]c23)c1	0	7%	-18%[10 µM]	-1%	-9%	13µM*
Cc1cc(=O)n(CC(C)O)c(O)c1C#N (centres undefined)	-1	-23%	-12%[10 µM]	7%	1%	10%
COc1cc2ncnc(Nc3cccc(Br)c3)c2cc1OC	-10	-3%	-21%[1.9 µM]	u	-2%	x
O=C(Cn1c(=O)[nH]n(-c2ccccc2)c1=O)N1CCCc2ccccc21	6	-10%	-20%[10 µM]	-1%	2%	1.3µM*
Cc1occc1C(=O)N1CCN(c2ccc(Cl)c(Cl)c2)CC1	2	-3%	6%[10 µM]	-3%	-1%	11µM*
CCn1nc(C)c(CCN(C)C(=O)Nc2cc(Cl)c(OC)cc2OC)c1C	x	-3%	x	x	-1%	x
COc1ccc(NC(=O)c2cc3c(=O)n(C)c4cc(Cl)ccc4c3s2)cc1Cl	x	1%	x	x	-4%	x
CC(C)(C)n1nnnc1C(c1ccc(C(F)(F)F)cc1)N(Cc1ccc(F)cc1)Cc1ccco1 (centres undefined)	-2	7%	-17%[10 µM]	-7%	-1%	16µM*
COc1cc2[nH]c3c(=O)n(CCN(C(C)C)C(C)C)cnc3c2cc1OC	-45*	-8%	-34%	u	-1%	2%
CCOc1ccccc1N1CSC2=C(C#N)C(c3c(OC)ccc4ccccc34)CC(=O)N2C1 (centres undefined)	-49*	u	-21%	7.9µM*	-20%	-8%
CCOc1ccc(/C=N/NC(=O)c2[nH]ncc2Br)c(O)c1	-6	0%	x	u	-5%	x
SMILES	FBPA coupling cs	TRb-SRC2 inh	HTT cytoprotect	JMJD2E inh	TexasRed fluor	HttQ103 aggreg
C=CCOC(=O)CC(C)C	x	-2%[201 µM]	x	x	-4%[201 µM]	x
COc1ccccc1CNc1nc2nc(C)c(Cl)c(C)n2n1	x	-18%[53 µM]	x	x	0.022µM*[quencher]	x
CN(C)c1ccc(O)c2c1C[C@@H]1C[C@H]3C(N(C)C)C(=O)C(C(N)=O)=C(O)[C@@]3(O)C(=O)C1=C2O (some centres undefined)	-17	1%	x	u	-4%	x
O=C(c1cccs1)c1cn(CCOc2ccccc2Cl)c2ccccc12	x	-2%	x	x	-1%	x
Cc1ccc(S(=O)Cc2ccc(C(=O)NC3CCCCCC3)o2)cc1 (centres undefined)	x	-4%	x	x	-1%	x
CCCC/C=C/[C@H](c1ccccc1)[C@H](CO)Cc1ccc([N+](=O)[O-])cc1	-6	4%	x	x	-1%	x
Cc1nn(Cc2ccc(C(=O)Nc3nc4c(C)cccc4s3)o2)c(C)c1Br	8	-4%	-13%	x	-1%	18µM*
FC(F)(F)c1ccc(Cl)c(Cl)c1	x	5%[201 µM]	x	x	3%[201 µM]	x
Cc1cc(C)nc(N/N=C2/CCCC/C2=C\c2ccccc2)n1	-1	14%	-55%[10 µM]	23%	-1%	4.5µM*
Cc1ccc(-n2nnnc2SCC(=O)Nc2cccc(NC(=O)c3ccco3)c2)cc1C	2	-4%	-29%[10 µM]	u	0%	10µM*
CCN(CC)P(=O)(Nc1ccc(C)cc1Br)c1ccc(N(C)C)cc1NC(=O)c1ccco1 (centres undefined)	-5	-3%	25%	-14%	-2%	35µM*
COc1cc(C(=O)Oc2ccccc2/C=N/NC(=O)c2ccc(C)c(Cl)c2)cc(OC)c1OC	0	2%	-81%[10 µM]	-8%	-11%	2.8µM*
CCN(CC)C(=O)CSC(Nc1ccc(F)cc1)=C(C#N)C#N	2	25%	8%[10 µM]	5%	19%	-10%[9.22 µM]
O=C(O)Cc1cccc2c(=O)cc(-c3ccccc3)oc12	x	x	3%[10 µM]	x	x	x
CCOC(=O)C1(C)C=C(Nc2ccc(O)cc2)C(=O)N1c1ccc(O)cc1 (centres undefined)	-49*	5%	8%[10 µM]	0%	-1%	17%[9.22 µM]
COc1ccc(Cl)cc1NC(=O)c1c(NCc2cccnc2)sc2c1CCC(C)C2 (centres undefined)	x	-3%	x	x	-5%	x
Cn1c(CN2CCOCC2)nc2cc(NC(=O)c3ccccc3[N+](=O)[O-])ccc21	x	-11%	x	x	100µM*[quencher]	x
CCN(C(=O)c1coc(=O)c(Br)c1)c1ccc2c(c1)OCO2	-42*	-8%	-10%	u	0%	-5%
Cc1nc(N)c(C#N)c(-c2cccnc2)c1C	-2	1%	1%[10 µM]	u	3%	6.3µM*
Cc1ccc2c(c1)c(C)cc[n+]2Cc1ccccc1	0	4%	18%[10 µM]	u	1%	-27%
Cc1cc(C(=O)N/N=C/c2cc(Cl)cc([N+](=O)[O-])c2O)c2ccccc2n1	-3	9%	0%[10 µM]	5.6µM*	2%	16µM*
CC[C@H](C)[C@H](N)C(=O)N[C@@H](CCCNC(=N)N)C(=O)N[C@@H](CCC(N)=O)C(=O)NCC(=O)N1CCC[C@H]1C(=O)N[C@@H](CCCCN)C(=O)N[C@@H](CCC(=O)O)C(=O)N1CCC[C@H]1C(=O)N[C@@H](Cc1ccccc1)C(=O)N[C@@H](CCCNC(=N)N)C(=O)N[C@@H](CC(=O)O)C(=O)N[C@@H](Cc1ccc(O)cc1)C(=O)N[C@H](C(=O)N[C@@H](CC(=O)O)C(=O)N[C@@H](CCCNC(=N)N)C(=O)N[C@@H](Cc1ccccc1)C(=O)N[C@@H](Cc1ccc(O)cc1)C(=O)N[C@@H](CCCCN)C(=O)N[C@H](C(=O)N[C@@H](CC(C)C)C(=O)O)[C@@H](C)O)C(C)C	-1	-6%	x	x	-6%	x
O=[N+]([O-])c1cc(S(=O)(=O)NCCN2CCOCC2)ccc1Sc1nnnn1-c1ccccc1	-19	-4%[53 µM]	24%[10 µM]	6%	-1%[53 µM]	4.5µM*
